Records with an inconclusive call do not appear. Active and inactive are the calls of the source. Unless noted, the call rests on the fitted dose curve; in most records, active means well fitted curve in the direction sought with a large enough effect in the repeat runs; inconclusive means weak or mixed curves; inactive means no such curve, though single readings can be large; an effect the other way counts as inactive or inconclusive.

These results are taken from PubChem BioAssay (Tox21).

The target of assay [1] is Progesterone receptor (Homo sapiens) (UniProt P06401). Put plainly: qHTS assay to identify small molecule agonists of the progesterone receptor (PR) signaling pathway (AID 1346784; calls by dose curve; further: nearly all actives have a fitted effect of over 30% in size). A digest of the protocol: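 Using charcoal-stripped serum (2%) to limit endogenous steroids, PR-UAS-bla HEK 293T cells received compounds for 16 hr at 37C after 6 hr plating; beta-lactamase FRET fluorescence was recorded following 2 hr substrate loading at room temperature.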
Background: qHTS replaces the single test concentration by a dilution series.

The target is the same in assay [2]. Briefly: qHTS assay to identify small molecule antagonists of the progesterone receptor (PR) signaling pathway (AID 1346795; active means well fitted inhibition curve with a large enough effect in the signal ratio in the repeat runs, not every such curve was filed as active; the % refers to the signal ratio; further: potency means the concentration at half of the fitted maximal effect). In outline:
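Inhibition of R5020-induced (1 nM final) beta-lactamase reporter signal in PR-UAS-bla HEK293T cells was scored by FRET fluorescence after overnight (16 hr) compound treatment.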

Assay [3] is described as follows: qHTS assay to identify small molecule antagonists of the progesterone receptor (PR) signaling pathway - cell viability counter screen (AID 1346798). Further: nearly all actives have a fitted effect of over 50% in size. Further: potency means the concentration at half of the fitted maximal effect. A digest of the protocol: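 ATP content as viability readout: CellTiter-Glo luminescence, 30 min room temperature, in PR-UAS-bla HEK293T cells after 16 hr compound/R5020 treatment at 37C and 5% CO2.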
A short description of assay [4]: qHTS assay to identify small molecule agonists of the progesterone receptor (PR) signaling pathway - cell viability counter screen (AID 1346799; calls by dose curve; further: nearly all actives have a fitted effect of over 45% in size). A digest of the protocol:
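Cytotoxicity in PR-bla HEK293T cells: 16 h compound, 37C; CellTiter-Glo added post-FRET read; luminescence after 30 min RT.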

Assay [5] can be described thus: qHTS assay to identify small molecule antagonists of the TGF-beta/Smad signaling pathway - cell viability counter screen (AID 1346824). Further: nearly all actives have a fitted effect of over 50% in size. In outline:
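Cytotoxicity counter-screen run in the same wells as the beta-lactamase Smad reporter read: CellTiter-Glo luminescence after 30 min at room temperature. HEK 293T SBE-bla cells had 5 hr compound exposure at 37 C with TGF-beta1 (0.25 ng/mL stock).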

The nature of assay [6]: qHTS assay to identify small molecule agonists of the TGF-beta/Smad signaling pathway - cell viability counter screen (AID 1346829). Further: top concentration of the series differs between compounds; nearly all actives have a fitted effect of over 45% in size. In outline: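 Cytotoxicity counter screen: CellTiter-Glo luminescence (30 min, room temperature) measured in the SBE-bla HEK 293T reporter wells after 5 hr compound treatment at 37 C and the 2 hr substrate step.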
Assay [7] in a line: qHTS assay to identify small molecule agonists of the TGF-beta/Smad signaling pathway (AID 1346859; active means well fitted activation curve with a large enough effect in the signal ratio in the repeat runs, not every such curve was filed as active; the % refers to the signal ratio; further: series mostly up to about 77 µM). A digest of the protocol: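 Stable Smad binding element-beta-lactamase HEK 293T cells; 5 hr compound exposure at 37 C under 5% CO2; 2 hr room-temperature substrate step; fluorescence excited at 405 nm, collected at 460 nm and 530 nm.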
Assay [8] has as its target Thyrotropin-releasing hormone receptor (Homo sapiens) (UniProt P34981). Put plainly: qHTS assay to identify small molecule antagonists of the thyrotropin-releasing hormone receptor (TRHR) signaling pathway (AID 1346877; active means well fitted inhibition curve with a large enough effect in the repeat runs, not every such curve was filed as active; further: series mostly up to about 51 µM). In outline:
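Screening used HEK293 cells engineered with TRHR, with a brief 5 min room-temperature compound exposure preceding addition of TRH to 1 nM. The read-out was kinetic calcium-dye fluorescence, concentration-response from 15 doses in triplicate.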

Assay [9] has the same target. Put plainly: qHTS assay to identify small molecule agonists of the thyrotropin-releasing hormone receptor (TRHR) signaling pathway (AID 1346891; calls by dose curve;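 further: HEK293 cells expressing TRHR with calcium dye readout; series mostly up to about 58 µM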). A digest of the protocol:
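In 1536-format, 1500 TRHR-Hek293 cells per well grew 18 h, took up calcium dye for 2 h at 37 °C, received compound, and were read kinetically; 15-point titrations, triplicates.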

Assay [10] in a line: Human pregnane X receptor (PXR) small molecule agonists, qHTS cell viability counter screen (AID 1346977). Further: nearly all actives have a fitted effect of over 50% in size. In outline:
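Readout is CellTiter-Fluor fluorescence from PXR-Luc HepG2 cells. Plated cells rested 5hr, then were treated with compounds for 24hr at 37C and 5% CO2, with reagent present during the last hour.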

Progesterone receptor (Homo sapiens), sequence (P06401 whole entry, looked up): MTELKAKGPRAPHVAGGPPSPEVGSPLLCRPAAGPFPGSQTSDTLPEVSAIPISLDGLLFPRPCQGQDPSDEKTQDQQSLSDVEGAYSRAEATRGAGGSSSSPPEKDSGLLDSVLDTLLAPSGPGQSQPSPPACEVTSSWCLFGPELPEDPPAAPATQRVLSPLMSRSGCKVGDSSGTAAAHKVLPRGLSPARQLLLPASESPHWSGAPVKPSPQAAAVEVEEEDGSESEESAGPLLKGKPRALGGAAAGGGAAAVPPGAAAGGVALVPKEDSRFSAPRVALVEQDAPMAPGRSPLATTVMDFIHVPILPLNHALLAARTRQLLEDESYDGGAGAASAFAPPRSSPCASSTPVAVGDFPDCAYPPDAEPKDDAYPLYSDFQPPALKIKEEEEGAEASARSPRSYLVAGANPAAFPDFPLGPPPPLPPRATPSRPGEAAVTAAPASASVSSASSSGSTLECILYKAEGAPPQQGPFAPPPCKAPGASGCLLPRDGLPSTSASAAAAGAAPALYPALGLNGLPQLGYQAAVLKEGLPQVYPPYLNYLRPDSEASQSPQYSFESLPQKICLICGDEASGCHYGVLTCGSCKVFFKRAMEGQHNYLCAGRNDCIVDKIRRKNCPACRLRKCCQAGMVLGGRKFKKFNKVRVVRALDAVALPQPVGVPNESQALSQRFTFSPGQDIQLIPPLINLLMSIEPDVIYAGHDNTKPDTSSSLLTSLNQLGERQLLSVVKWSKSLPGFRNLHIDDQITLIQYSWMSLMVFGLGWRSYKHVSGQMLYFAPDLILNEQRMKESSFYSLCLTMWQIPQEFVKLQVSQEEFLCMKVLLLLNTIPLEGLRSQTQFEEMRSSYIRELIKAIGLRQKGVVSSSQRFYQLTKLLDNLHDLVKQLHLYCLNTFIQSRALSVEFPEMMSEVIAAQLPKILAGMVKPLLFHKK
Thyrotropin-releasing hormone receptor (Homo sapiens), sequence (P34981 whole entry, looked up): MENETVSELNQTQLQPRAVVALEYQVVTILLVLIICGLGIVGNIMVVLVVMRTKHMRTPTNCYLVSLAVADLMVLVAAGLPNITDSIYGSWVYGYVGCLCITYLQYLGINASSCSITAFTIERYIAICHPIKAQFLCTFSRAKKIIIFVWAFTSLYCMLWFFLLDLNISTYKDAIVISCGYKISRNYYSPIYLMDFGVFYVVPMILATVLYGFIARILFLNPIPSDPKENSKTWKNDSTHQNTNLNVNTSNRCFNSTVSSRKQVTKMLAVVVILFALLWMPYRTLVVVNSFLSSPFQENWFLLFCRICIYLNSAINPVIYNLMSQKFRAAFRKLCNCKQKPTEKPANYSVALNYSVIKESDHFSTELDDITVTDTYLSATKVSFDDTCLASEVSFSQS

Take `NC(=O)CI`: the Potency result in assay [1], in assay [2], in assay [3], in assay [4], in assay [5] and in [6] was “inactive” each time. Also, the Potency result in assay [8], in [9] and in assay [10] was “inactive” in each case. Further, the outcome in assay [7] was inactive.

For `CCBr`, the Potency entry in assay [1], in assay [2], in assay [3], in assay [4], in assay [5] and in [6] was “inactive” each time. Further, the Potency entry in assay [8], in assay [9] and in assay [10] was “inactive” throughout. Further, the compound was called inactive in assay [7].

Regarding `Cc1ccccc1CCl`, the Potency entry in assay [1], in assay [2], in [3], in assay [4], in assay [5] and in [6] was “inactive” throughout. The Potency entry in [8], in [9] and in assay [10] was “inactive” each time. In [7], the result was inactive.

In the case of `C=CCOC(C)=O`, the Potency entry in assay [1], in assay [3], in assay [4], in assay [5], in assay [6] and in [8] was “inactive” each time. The Potency entry in assay [9] and in [10] was “inactive” throughout. Besides, the Potency in [2] was 1.91 µM (active). In addition, the outcome in assay [7] was inactive.

Turning to `CC(C)(OO)c1ccccc1`, the Potency entry in assay [1], in [2], in assay [3], in [4], in assay [5] and in assay [6] was “inactive” in each case. Also, the Potency result in [8], in assay [9] and in assay [10] was “inactive” in each case. Further, the compound was called inactive in assay [7].

As to `Brc1ccccc1`, the Potency result in assay [1], in [2], in assay [3], in [4], in [5] and in [6] was “inactive” each time. The Potency entry in assay [8], in assay [9] and in [10] was “inactive” each time. Further, the call in assay [7] was inactive.

Take `CCOc1nc(F)cc2nc(S(=O)(=O)Nc3c(Cl)cccc3Cl)nn12`: the Potency entry in assay [1], in assay [2], in [3], in [4], in assay [5] and in assay [6] was “inactive” in each case. The Potency entry in assay [8], in [9] and in assay [10] was “inactive” throughout. Further, in assay [7], the call was inactive.

As for `Nc1nc(N)nc(N)n1`, the Potency entry in [1], in assay [2], in [3], in assay [4], in assay [5] and in assay [6] was “inactive” in each case. In addition, the Potency entry in [8], in [9] and in [10] was “inactive” in each case. Besides, in assay [7], the call was inactive.

Turning to `Sc1ccccc1Cl`, the Potency result in assay [1], in [2], in [3], in assay [4], in [5] and in [6] was “inactive” in each case. For the same compound, the Potency result in [8], in assay [9] and in [10] was “inactive” each time. In addition, the compound was called inactive in [7].

Take `C=CC(=O)OC`: the Potency result in [1], in assay [2], in [3], in [4], in assay [5] and in assay [6] was “inactive” in each case. Besides, the Potency result in assay [8], in assay [9] and in [10] was “inactive” each time. In addition, the compound was classed as inactive in assay [7].

As for `CN1C(=O)NC(=O)C(C)(C2=CCCCC2)C1=O` (stereo not drawn), the Potency result in [1], in assay [2], in [3], in [4], in assay [5] and in assay [6] was “inactive” throughout. For the same compound, the Potency result in assay [8], in [9] and in assay [10] was “inactive” in each case. Further, the outcome in assay [7] was inactive.

Take `N#CCc1ccccc1`: the Potency result in assay [1], in [2], in assay [3], in assay [4], in [5] and in [6] was “inactive” each time. Moreover, the Potency entry in [8], in assay [9] and in assay [10] was “inactive” in each case. Besides, in assay [7], the compound was called inactive.

Take `CC(=O)CCC(C)=O`: the Potency entry in assay [1], in assay [2], in assay [3], in assay [4], in assay [5] and in assay [6] was “inactive” in each case. Also, the Potency entry in assay [8], in [9] and in assay [10] was “inactive” in each case. Besides, in assay [7], the result was inactive.

Turning to `c1ccoc1`, the Potency result in assay [1], in assay [2], in [3], in assay [4], in [5] and in assay [6] was “inactive” throughout. Further, the Potency entry in assay [8], in assay [9] and in assay [10] was “inactive” each time. Moreover, the compound was classed as inactive in assay [7].

As for `Cc1ccc(N)cc1C`, the Potency entry in [1], in [2], in assay [3], in assay [4], in assay [5] and in assay [6] was “inactive” throughout. The Potency result in assay [8], in assay [9] and in [10] was “inactive” each time. Further, the call in assay [7] was inactive.

`Cc1ccc2ccccc2c1`: the Potency result in assay [1], in [2], in [3], in assay [4], in assay [5] and in assay [6] was “inactive” throughout. The Potency entry in [8], in [9] and in assay [10] was “inactive” throughout. Further, the call in assay [7] was inactive.

With `CCOP(O)OCC`, the Potency result in assay [1], in assay [2], in assay [3], in assay [4], in assay [5] and in assay [6] was “inactive” in each case. Moreover, the Potency result in assay [8], in assay [9] and in [10] was “inactive” throughout. Moreover, the compound was classed as inactive in assay [7].

Consider `O=C(O)CC(Cl)C(=O)O` (stereo not drawn), for which the Potency result in [1], in assay [2], in [3], in assay [4], in [5] and in assay [6] was “inactive” throughout. In addition, the Potency result in assay [8], in [9] and in [10] was “inactive” in each case. Moreover, in [7], the compound was called inactive.

Take `O=NN1CCCCCC1`: the Potency entry in assay [1], in [2], in [3], in assay [4], in assay [5] and in assay [6] was “inactive” throughout. Besides, the Potency result in assay [8], in assay [9] and in assay [10] was “inactive” in each case. The compound was called inactive in assay [7].

Take `CCCCN(N=O)C(=N)N[N+](=O)[O-]`: the Potency result in assay [1], in [2], in [3], in assay [4], in assay [5] and in assay [6] was “inactive” each time. Also, the Potency result in assay [8] and in assay [9] was “inactive” each time. Further, the outcome in assay [7] was inactive.

For the compound `C=CCC1([C@H](C)CCC)C(=O)NC(=O)NC1=O`, the Potency result in assay [1], in assay [2], in [3], in [4], in assay [5] and in assay [6] was “inactive” throughout. The Potency result in assay [8], in [9] and in assay [10] was “inactive” in each case. Also, the outcome in assay [7] was inactive.

With `O=C1C(Cl)C(CCl)CN1c1cccc(C(F)(F)F)c1` (stereo not drawn), the Potency entry in [1], in [4], in assay [5], in assay [6], in assay [8] and in [9] was “inactive” each time. Moreover, in [10], the Potency entry was “inactive”. Further, the Potency in [2] was 30.6 µM (active); in [3], 0.864 µM (active). For the same compound, the result in [7] was inactive.

Turning to `CCOS(C)(=O)=O`, the Potency entry in assay [1], in assay [2], in assay [3], in [4], in assay [5] and in [6] was “inactive” each time. Also, the call in assay [7] was inactive.

Turning to `NC(=O)C(Cl)(Cl)Cl`, the Potency result in [1], in assay [2], in [3], in [4], in assay [5] and in assay [6] was “inactive” each time. The Potency entry in [8], in assay [9] and in [10] was “inactive” throughout. Besides, in assay [7], the compound was classed as inactive.

For the compound `O=S1OC[C@@H]2[C@H](CO1)[C@]1(Cl)C(Cl)=C(Cl)[C@@]2(Cl)C1(Cl)Cl` (stereo partly drawn), the Potency entry in assay [1], in assay [3], in [4], in assay [5] and in assay [6] was “inactive” in each case. For the same compound, the Potency in [2] was 30.6 µM (active). In addition, in [7], the compound was classed as inactive.

As for `CCCCNP(N)(N)=S`, the Potency result in assay [1], in assay [2], in assay [3], in assay [4], in assay [5] and in [6] was “inactive” throughout. The Potency entry in assay [8], in assay [9] and in assay [10] was “inactive” throughout. Besides, the compound was called inactive in [7].
